Measurements: PubChem BioAssay (NCATS)
Records with an inconclusive call do not appear. Values without a mark were called inactive. Activity calls are given as the source filed them. The call rests on the fitted dose curve; in most records, active means well fitted cell-killing curve with a large enough effect; inconclusive means small, poorly fitted or top-dose-only effect; inactive means no such curve, though single readings can be large or run the other way.

Assay: qHTS of pediatric cancer cell lines to identify multiple opportunities for drug repurposing: Primary screen for SK-N-SH cells (AID 1347098); further: nearly all actives have a fitted effect of over 65% in size
Settings: SK-N-SH viability, CellTiter-Glo luminescence, 48 h; series mostly up to 57 µM; activity change, negative = cytotoxic: at the top concentration
Source text: Drug repurposing or repositioning has been offered as a strategy for drug development in oncology programs. This approach has special potential for childhood cancers and other rare or orphan diseases, where the expected return on new drug development has been a disincentive to pharmaceuticals.
In this project we exploit the poly-pharmacology of drugs to discover new indications via phenotypic screening of a panel of 19 well-characterized cell lines derived from solid tumors seen in children and adolescents. The goal is to identify approved drugs with previously unrecognized anticancer properties that has the potential to reveal new mechanisms and biological processes involved in carcinogenesis or drug resistance. We employed a titration-based paradigm (quantitative high-throughput screening or qHTS), where all compounds were tested at multiple concentrations for their effect on cell viability. Concentration-response curves (CRCs) were derived directly from the primary screen, and both potency and efficacy values were used to identify compounds with robust bioactivity profiles. We screened the NIH Chemical Genomics Center (NCGC) Pharmaceutical Collection (NPC) and Mechanism Interrogation Plate (MIPE) small molecule collections of approved and investigational compounds against these cell lines; and measured metabolically active cells after 48 hours of compound treatment as a proxy for cell viability.
Assay Submitter: Nathalia J. Martinez, National Center for Advancing Translational Sciences, National Institutes of Health, Rockville, MD, USA; email: natalia.martinez@nih.gov
[1] Shen, M et al. Quantitative high-throughput phenotypic screening of pediatric cancer cell lines identifies multiple opportunities for drug repurposing. Oncotarget 2017 Dec 19;9(4):4758-4772. PMID 29435139.
The cells were obtained from University of North Carolina (UNC), Pediatric Preclinical Testing Program (PPT), and Coriell Institute (CI).
qHTS cell viability assay:
Cells were assayed in growth media at a density of 500-1,000 cells/well. Five microliters of cells were dispensed into 1,536-well, white, solid-bottom, TC-treated plates (Greiner Bio One) using a multidrop dispenser and incubated at 37 degrees C, 5% CO2, under a humidified atmosphere for 5 hours. Twenty-three nanoliters of compounds and controls (neutral control DMSO or positive control bortezomib at final concentration of 2.3 µM) were subsequently transferred by Kalypsys pintool. For primary screens, the MIPE collection was tested at 11-point dilutions (final concentrations range from 0.78 nM to 46 µM) and the NPC collection at 8-point dilutions (final concentrations range from 0.59 nM to 46 µM). Compounds tested in follow-up screens were assayed at 11-point dilutions. Cells were incubated for 48 hours, followed by addition of 3 µL of CellTiter-Glo (Promega). After a 15 min incubation at room temperature, samples were analyzed for luminescence intensity using a ViewLux High-throughput CCD imager equipped with clear filters.
On the % scale 0 is the no-effect control and ±100 the full control effect; potency means the concentration at half of the fitted maximal effect.

Row | SMILES | Potency | activity change, negative = cytotoxic
1 | C[C@H]1O[C@@H](O[C@H]2CC[C@@]3(C)[C@H](CC[C@@H]4[C@@H]3C[C@@H](O)[C@]3(C)[C@@H](C5=CC(=O)OC5)CC[C@]43O)C2)C[C@H](O)[C@@H]1O[C@H]1C[C@H](O)[C@H](O[C@H]2C[C@H](O)[C@H](O[C@@H]3O[C@H](CO)[C@@H](O)[C@H](O)[C@H]3O)[C@@H](C)O2)[C@@H](C)O1 | 0.386 µM (active) | –
2 | CCOC(=O)[C@H](CCc1ccccc1)N[C@@H](C)C(=O)N1[C@H](C(=O)O)C[C@@H]2CCC[C@@H]21 | – | 3.67%
3 | O=C(O)CCC(=O)Nc1ccc(S(=O)(=O)Nc2nccs2)cc1 | – | -15.1%
4 | CCOC(=O)Nc1ccc2c(c1)N(C(=O)CCN1CCOCC1)c1ccccc1S2 | – | -38.5%
5 | CN(CCCN1c2ccccc2CCc2ccccc21)CC(=O)c1ccc(Cl)cc1 | – | -27.9%
6 | CC(=C(CCOC(=O)C(C)C)SSC(CCOC(=O)C(C)C)=C(C)N(C=O)Cc1cnc(C)nc1N)N(C=O)Cc1cnc(C)nc1N | – | 13.7%
7 | O=C(Nc1ccc([N+](=O)[O-])cc1)Nc1ccc([N+](=O)[O-])cc1 | – | 5.5%
8 | CCCCCCCCCCCCCCCCO | – | -1.83%
9 | OC[C@H]1O[C@@H](Oc2ccc(O)cc2)[C@H](O)[C@@H](O)[C@@H]1O | – | 3.62%
10 | COc1ccc(C(Cl)=C(c2ccc(OC)cc2)c2ccc(OC)cc2)cc1 | – | 0.15%
11 | Cc1ccc(S(=O)(=O)NC(=O)NC2CCCC2)cc1 | – | 5.15%
12 | CCN(CC)CCOC(=O)C1(c2ccccc2)CCCC1 | – | -47.5%
13 | COc1ccc2c(c1)c1c3n2CCN(C)C3=NCC1 | – | -16.7%
14 | Cc1cc(C)cc(OCC2CNC(=O)O2)c1 (stereo not given) | – | 5.97%
15 | CCOC(=O)C(C#N)=C(c1ccccc1)c1ccccc1 | – | -3.35%
16 | C[C@@]12C(=O)OC(=O)[C@]1(C)C1CCC2O1 | 3.44 µM (active) | –
17 | CN1CCN(CCC(=O)N2c3ccccc3Sc3ccc(C(F)(F)F)cc32)CC1 | 9.7 µM (active) | –
18 | COc1cc(C(=O)N2CCCCCCC2)cc(OC)c1OC | – | 1.71%
19 | Oc1c(Cl)cc(Cl)c(Cl)c1Cc1c(O)c(Cl)cc(Cl)c1Cl | 12.2 µM (active) | –
20 | Cc1c(-c2ccccc2)oc2c(C(=O)OCCN3CCCCC3)cccc2c1=O | – | 6.79%

Row | SMILES | Potency | activity change, negative = cytotoxic
21 | C=C[C@@]1(C)CC(=O)[C@]2(O)[C@@]3(C)[C@@H](O)CCC(C)(C)[C@@H]3[C@H](O)[C@H](OC(C)=O)[C@@]2(C)O1 | – | -9.81%
22 | Cc1ncc(CO)c(C=O)c1O | – | -0.402%
23 | c1ccc(CC2=NCCN2)cc1 | – | 4.6%
24 | CC(C)[C@@H]1CC[C@@H](C)CC1=O | – | -10%
25 | CCNC(=O)/C=C/c1cccc(Br)c1 | – | -20.5%
26 | OC1C(O)C(O)C(O)C(O)C1O (stereo not given) | – | 1.9%
27 | CCN1CCN(C(=O)N[C@@H](C(=O)N[C@@H]2C(=O)N3C(C(=O)O)=C(CSc4nnnn4C)CS[C@H]23)c2ccc(O)cc2)C(=O)C1=O | – | -16.2%
28 | CC(=O)Nc1ccc(CC(=O)O)cc1 | – | 9.62%
29 | Cc1ccc(-c2ncc(Cl)cc2-c2ccc(S(C)(=O)=O)cc2)cn1 | – | 1.35%
30 | N=C(N)N1CCc2ccccc2C1 | – | -21.9% [at 6 µM]
31 | O=C(NC1CCN(CCc2c[nH]c3ccccc23)CC1)c1ccccc1 | – | -17.6%
32 | CNCCc1ccccn1 | – | -6.06%
33 | CCCCCCCCCCCCCCC[C@H](O)[C@@H](N)CO | – | -14.6%
34 | O=C1OC(CN2CCOCC2)CN1/N=C/c1ccc([N+](=O)[O-])o1 (stereo not given) | – | 5.48%
35 | CN1CCN(C2=Nc3ccccc3Sc3ccc(Cl)cc32)CC1 | – | -15.3%
36 | CC(=O)O[C@]1(C(C)=O)CC[C@H]2[C@@H]3C=C(Cl)C4=CC(=O)CC[C@]4(C)[C@H]3CC[C@@]21C | – | -10.7%
37 | CC(CNC1CCCCC1)OC(=O)c1ccccc1 (stereo not given) | – | -5.9%
38 | Nc1ccc(S(=O)(=O)Nc2cnc3ccccc3n2)cc1 | – | 0.763%
39 | CN(Cc1ccc(C(C)(C)C)cc1)Cc1cccc2ccccc12 | – | -21.2%
40 | CCN(CC)CCOC(=O)C(Cc1cccc2ccccc12)CC1CCCO1 (stereo not given) | – | -27.3%
